# Luc counter = blocks Kinase-Glo luciferase, a counter-screen artifact; Q27757; Kinase-Glo luciferase, ATP luminescence, 8 min; Potency, µM (series often up to 38.3 µM), inactives show at the top dose activity change, negative = inhibition, actives largely listed as inhibitors; hit rate 0.28% among 200,000; note: % is set by controls: 0 for no effect and ±100 for the full control effect; nearly all actives have a fitted effect of over 60% in size
#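 Compounds were added to a substrate mix at pH 7.2 (50 mM imidazole, 10 uM ATP, within the enzyme's linear range), followed by Kinase-Glo detection reagent; luminescence was measured after 8 minutes at ambient temperature.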
# NPC1 promoter act = activators of NPC1 promoter | Huh7 NPC1 promoter luciferase reporter, 24 h | hit rate 2.4% among 320,000 | Potency, µM (series often up to 9.22 µM), without a hit: top-dose activation, hits mostly activators; note: % of control where 0% means no effect; nearly all actives have a fitted effect of over 60% in size
#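 Huh7 reporter cells (NPC1 promoter driving luciferase) are dosed with compound for 24 h at 37 °C, 5% CO2; luciferase detection reagent is then added and luminescence measured after 10 min at ambient temperature.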
# Rab9 promoter act = activates the Rab9 promoter; Huh7 Rab9 promoter-luciferase reporter, luminescence, 24 h; hit rate 2.8% among 320,000; AID 485297; Potency, µM (top dose mostly 9.22 µM), without a hit: at the highest dose activation, negative = inhibition, usual class: activators; note: % of control where 0% means no effect; nearly all actives have a fitted effect of over 60% in size
#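 Quantitative HTS format; Huh7 Rab9-luciferase reporter cells (1500/well) receive compound 2 h post-plating, incubate 24 h at 37 °C, then get luciferase reagent for 10 min before luminescence reading.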
# ELG1 genotox = genotoxicity induction in ELG1-luciferase HEK293T cells; HEK293T ELG1-luciferase reporter, luminescence, 16 h; Potency, µM (titrated, usually from 46 µM), inactives show at the top dose activity change, positive = activation, hits mostly activators; hit rate 1.3% among 330,000; AID 504466; note: % of control where 0% means no effect; nearly all actives have a fitted effect of over 60% in size
#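 Step 1: seed 2,000 HEK293T ELG1-luciferase cells per well. Step 2: add compound or DMSO, incubate 16 hr at 37 °C. Step 3: ONE-Glo, 30 min at room temperature, read luminescence.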
# SMN2 splice enh = SMN2 splice variant enhancement | HEK293 SMN2-luciferase splicing reporter, luminescence, 30-36 h | Potency, µM (titrated, usually from 46.1 µM), without a hit: at the top dose activity change, positive = activation, actives largely listed as activators | hit rate 2.8% among 210,000; note: % of control where 0% means no effect; nearly all actives have a fitted effect of over 55% in size
#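 HEK293 cells carry an SMN2 minigene-luciferase reporter in which exon 7 inclusion puts luciferase in frame. Cells were seeded at 2000 cells/well, attached for 10-12 hours, then exposed to compounds for 30-36 hours at 37C before ONE-Glo luminescence.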
# FLuc counter = counter-screen for miR-21 project: firefly luciferase inhibitors or activators; P08659; purified FLuc, Km substrates, luminescence inhibition; Potency, µM (titrated, usually from 57.5 µM), for inactives: at the highest dose activity change, negative = inhibition, usual class: inhibitors; hit rate 6.9% among 360,000;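 note: plate controls were vehicle for no effect and reference inhibitor for full effect; nearly all actives have a fitted effect of over 55% in size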
# Target sequence (P08659 whole entry, looked up): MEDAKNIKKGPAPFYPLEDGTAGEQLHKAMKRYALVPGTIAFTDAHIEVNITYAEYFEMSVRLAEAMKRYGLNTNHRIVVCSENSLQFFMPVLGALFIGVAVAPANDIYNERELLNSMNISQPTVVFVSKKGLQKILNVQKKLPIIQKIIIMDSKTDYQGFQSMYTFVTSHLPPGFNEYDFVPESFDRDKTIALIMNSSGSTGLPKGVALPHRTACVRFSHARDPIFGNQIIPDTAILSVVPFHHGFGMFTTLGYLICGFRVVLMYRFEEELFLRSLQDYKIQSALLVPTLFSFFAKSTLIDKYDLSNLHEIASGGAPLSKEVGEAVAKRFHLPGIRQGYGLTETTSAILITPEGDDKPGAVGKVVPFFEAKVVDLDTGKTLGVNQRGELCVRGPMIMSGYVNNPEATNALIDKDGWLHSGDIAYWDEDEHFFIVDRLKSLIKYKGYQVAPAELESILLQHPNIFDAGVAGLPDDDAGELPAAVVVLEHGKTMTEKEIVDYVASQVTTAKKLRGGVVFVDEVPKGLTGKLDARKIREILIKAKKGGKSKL
#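 Purified P. pyralis luciferase (10nM final) with 10uM D-luciferin and 10uM ATP (Km levels) in 50mM Tris acetate pH 7.5, 10mM Mg acetate, 0.01% Tween-20, 0.05% BSA; qHTS 6-point titration, ~60 µM downward; luminescence read.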
# Starred values were filed as active, the others as inactive; ? = inconclusive; . = no result shown; [ ] = remark or other dose. Most compounds without a hit are left out; they make up all but 7.3% or so of the library. Calls come from the whole dose curve; as a rule, active = well fitted curve in the direction sought with a large enough effect; inconclusive = small, poorly fitted or top-dose-only effect, or another doubt; inactive = no such curve, though single readings can be large; an effect the other way counts as inactive or inconclusive. Potency is the fitted concentration of half-maximal effect.
SMILES,Luc counter,NPC1 promoter act,Rab9 promoter act,ELG1 genotox,SMN2 splice enh,FLuc counter
O=C(Nc1nnc(-c2ccc3c(c2)CCCC3)o1)c1c(F)cccc1F,7%,14%,27%,19%,-5%,15µM*
COc1ccc(-c2ccn(-c3cccc(F)n3)n2)cc1,-7%,3.2µM*,2.2µM*,?,-55%,15µM*
O=C(NCC(=O)N1CC=C(c2ccccc2)CC1)c1ccc(F)cc1,.,.,.,0%,.,.
Cc1ccc(C)c(N2CCN(C(=O)CCc3nc(-c4ccc(Cl)cc4)no3)CC2)c1,.,.,.,-1%,.,.
O=C(N/N=C/c1ccc2nccnc2c1)c1ccc(Br)cc1,.,-1%,-1%,4%,.,?
O=C(COc1ccc2c3c(c(=O)oc2c1)CCC3)Nc1ccccn1,.,0.4µM*,5µM*,1.6µM*,.,0.27µM*
CC(=O)c1ccc(N=Nc2ccc(N(C)C)cc2)cc1,?,0.56µM*,0.4µM*,?,14%,0.3µM*
C/C(=N\OC(=O)c1cccc(C(F)(F)F)c1)c1sc(-c2ccccc2)nc1C,5%,3.5µM*,4µM*,3%,25µM*,5%
Cn1c(=O)c(C(=O)Nc2ccccc2S(N)(=O)=O)c(O)c2ccccc21,.,?,?,12%,.,?
CC(=O)OCC(OC(C)=O)C(OC(C)=O)C(OC(C)=O)C(OC(C)=O)C(COC(C)=O)OC(C)=O (stereo unspecified),-6%,.,.,.,-14%,.
Nc1nc(Nc2ccccc2F)sc1C(=O)c1ccccc1,.,?,0.71µM*,?,.,6µM*
Cc1ccc(C2(c3ccccc3)NC(=O)N(CC(=O)NCc3ccco3)C2=O)cc1C (stereo unspecified),.,0%,8%,0%,.,0%
Cc1ccc(-n2cc(CNCCN3CCOC3=O)c(-c3ccc(F)cc3)n2)cc1,-3%,-2%,14%,0%,.,7.6µM*
O=C(O)C1CC=CCC1C(=O)Nc1cc(Cl)ccc1Cl (stereo unspecified),1%,-1%,-1%,-1%,1%,-2%
CCOc1ccc(N(CC(=O)Nc2cc(C)cc(C)c2)S(C)(=O)=O)cc1,.,?,13%,6%,.,?
COC(=O)CNc1c(-c2ccccn2)nc2ccc(Br)cn12,-27%,1.6µM*,0.89µM*,1.3µM*,5µM*,3.4µM*
Cc1ccc(NC(=O)CN(C)C(=O)CSc2nnc(NC(C)C)s2)cc1,.,12%,2%,4%,.,0%
Cc1ccc(Cl)cc1N1CCN(C(=O)CCNS(=O)(=O)c2ccc3c(c2)CCN3C(=O)C2CC2)CC1,.,.,.,.,.,-10%
COc1ccc(CNC(=S)Nc2ccc(-c3ccccc3)cc2)cc1,0%,4%,1%,4%,-9%,-3%
CCOP(=O)(OCC)C(NC(=O)c1ccc(OC)cc1)c1ccccc1 (stereo unspecified),.,-3%,-11%,0%,.,-1%
O=C(N/N=C/c1ccc2c(c1)OCO2)c1ccn(Cc2ccc(Cl)cc2)n1,.,17%,-1%,?,.,?
Cc1cccc(CCNC(=O)c2cnc3c(C)cccn3c2=O)c1,.,.,.,.,.,4.3µM*
Cc1cc(/C=N/NC(=O)c2cccc(F)c2)c(C)n1-c1ccccc1,-7%,3.2µM*,1.6µM*,?,27%,1.2µM*
CC(C)(C)C(=O)CSc1ncnc2c1cnn2-c1ccccc1,.,0.71µM*,0.63µM*,?,.,1.2µM*
O=c1cc(-c2cccc(F)c2)[nH]c2ccc(Cl)cc12,2%[39.9 µM],.,.,.,.,.
SMILES,Luc counter,NPC1 promoter act,Rab9 promoter act,ELG1 genotox,SMN2 splice enh,FLuc counter
O=C(CSc1nc2ccccc2[nH]1)Nc1ccccc1F,-2%,-1%,-4%,5%,-7%,3%
O=C(CCc1nnc(Cc2cccc(C(F)(F)F)c2)o1)NCC(F)(F)F,-3%,0%,-3%,6%,9%,-10%
COc1ccc(-c2csc(NC(=O)c3ccco3)n2)cc1,0%,2.8µM*,2.2µM*,16%,7.9µM*,9.5µM*
O=C(Nc1ccc(Cl)cn1)c1ccccc1F,-12%,.,.,.,16µM*,4.3µM*
CCn1c(C)nc2cc(C(=O)NNC(=S)Nc3ccc(Cl)cc3)ccc21,.,8%,15%,3%,.,?
Cc1cccnc1NC(=O)Nc1ccc(F)cc1,-8%,?,?,?,17%,?
O=C(/C=C/c1ccc(F)cc1)Nc1nc2ccccc2[nH]1,0%,1.3µM*,0.63µM*,?,11µM*,?
Cc1ccc(Cn2c3ccccc3c3cnn(CC(=O)Nc4cc(Cl)ccc4C)c(=O)c32)cc1,.,.,.,.,-2%,4%
Nc1ccc2nc(N3CCOCC3)sc2c1,-28%,?,2µM*,?,16µM*,?
O=C(Nc1nnc(-c2ccc3c(c2)CCCC3)o1)c1ccc(Cl)cc1Cl,2%,-10%,-2%,-24%,-9%,0%
COc1ccc(C(=O)C2CCCN(C(=O)c3c4c(nn3C)CCCC4)C2)cc1F (stereo unspecified),4%,-6%,-5%,-6%,.,-2%
Cc1ccc(NCCC(=O)c2cccc([N+](=O)[O-])c2)c(C)c1,0%,1%,0%,11%,11%,24µM*
C=CC[C@@H](CC(=O)N(CCO)Cc1ccccc1)C(=O)N[C@H](COC(=O)[C@@H](CC=C)CC(=O)OC(C)(C)C)c1ccccc1,.,.,.,-9%,.,.
Cc1cccc(NCc2nc3ccccc3n2C)c1,-18%,?,3.2µM*,12µM*,?,24µM*
COc1ccc2cc(CCNC(=O)c3cccs3)c(=O)[nH]c2c1,2%,2.8µM*,2µM*,?,6.3µM*,11µM*
O=C(O)c1ccccc1N/N=C/c1c(Sc2nnnn2-c2ccccc2)nc2ccccn2c1=O,.,-5%,-2%,-5%,.,2%
O=C(COc1ccccc1[N+](=O)[O-])Nc1ccc(Br)cc1,.,?,3.2µM*,?,.,9.5µM*
Cc1nc(NC(=O)c2ccc3c(c2)OCO3)ccc1Br,-25%,3.2µM*,3.5µM*,?,11µM*,9.5µM*
OCc1cn(-c2ccccc2)nc1-c1ccc(Br)cc1,.,?,?,?,.,17µM*
CCOC(=S)N/C(=N\S(=O)(=O)c1ccccc1)c1ccccc1,3%,0%,-7%,0%,1%,1%
Cc1c(C(=O)N(C)C)sc2nc(-c3ccccn3)[nH]c(=O)c12,-2%,11%,?,?,17%,?
COCCCNC(=O)Cn1c(=O)n(-c2ccc(C)c(C)c2)c(=O)c2c3c(sc21)CCCCC3,.,.,.,.,-9%,0%
C/C(=N\N1C(=O)c2ccccc2NC1c1ccccc1)c1ccccc1O (stereo unspecified),-2%,?,0.63µM*,4.6µM*,2.8µM*,3%
Fc1ccc(Cc2cn3cc(-c4ccc(Cl)cc4)nc3s2)cc1,.,.,.,.,?,0.6µM*

# Bioassay records: PubChem, National Center for Advancing Translational Sciences (NCATS)
